Compound activity (PubChem BioAssay)
KB-3-1 cytotox: kills parental KB-3-1 adenocarcinoma cells. AID 1347075. Potency, µM (highest dose often 46.1 µM), usual class: cytotoxic. 1.4% of 400,000 active. KB-3-1 viability, CellTiter-Glo ATP luminescence, 72 h; note: nearly all actives have a fitted effect of over 60% in size
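Cytotoxicity in the drug-sensitive parental line KB-3-1 was scored as loss of CellTiter-Glo luminescence following 72 h incubation with compound. Values come from curve fitting of normalized concentration-response data.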
MCF10A rereplic: inducers of DNA re-replication in MCF 10A breast cells; 2.9% of 350,000 active; Potency, µM (doses to about 46.1 µM), hits mostly activators; MCF 10A DNA re-replication, Hoechst nuclear intensity, 48 h; note: nearly all actives have a fitted effect of over 50% in size
SW480 rereplic: induces DNA re-replication in SW480 colon adenocarcinoma cells. Potency, µM (series often up to 46.1 µM), hits mostly activators. SW480 DNA re-replication, Hoechst DNA content imaging, 48 h. 1.8% of 340,000 active; note: nearly all actives have a fitted effect of over 55% in size
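Quantitative HTS format with DMSO vehicle controls; 48 hr drug incubation at 37 C, then 40 min Hoechst staining and scanning imager measurement at 405 nm excitation.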
Giardia killer: kills Giardia lamblia; activity change, % at 7.66 µM, hits read low; 0.15% of 340,000 active; AID 540267; Giardia lamblia trophozoite viability; in the data active = activity change below about -80%; inconclusive = between about -30% and that limit;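 note: parasites exposed to compound for two days anaerobically before the ATP read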
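Trophozoite viability was measured as ATP-dependent luminescence, read 15-30 min after reagent addition. Before that, parasites at 100 cells/well were exposed to compounds for 48 h, anaerobically, at 37 deg C.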
KB-V1 cytotox: KB-V1 MDR subline cytotoxicity; KB-V1 MDR cells viability, CellTiter-Glo, 72 h; Potency, µM (titrated, usually from 46.1 µM), hits mostly cytotoxic; 3.4% of 400,000 active; AID 1347076; note: nearly all actives have a fitted effect of over 60% in size
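Compound-treated KB-V1 multidrug-resistant cells, 72 h, 37 degrees C; viability by CellTiter-Glo. Fitted qHTS curves give the values.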
S-ASM inh: inhibitors of human secretory acid sphingomyelinase. placental ASM, HMU-PC fluorogenic substrate, 60 min. Potency, µM (highest dose often 57.5 µM), hits mostly inhibitors. 0.006% of 340,000 active. AID 504937
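HMU-PC0 cleavage (9 uM final) by human placental ASM, 60 min at 37 °C following 10 min compound exposure at RT; stopped at pH 10, fluorescence Ex 386/Em 447 nm.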
Numbers stand for hits; 0 = inactive; ? = inconclusive; - = no result given; ! = a repeat was not active; [ ] = another dose, or the depositor's remark. Compounds with a hit are over-represented: about 6.9% of the library has one in this group of screens. Unless noted, calls come from the whole dose curve; as a rule, active = well fitted curve in the direction sought with a large enough effect; inconclusive = small, poorly fitted or top-dose-only effect, or another doubt; inactive = no such curve, though single readings can be large; an effect the other way counts as inactive or inconclusive.

SMILES	KB-3-1 cytotox	MCF10A rereplic	SW480 rereplic	Giardia killer	KB-V1 cytotox	S-ASM inh
CN1C2C=C(N(CCc3c[nH]c4ccccc34)C(=O)c3ccc(Cl)cc3)CC1CC2 (configuration not stated)	?	0	?	0	23µM	0
CCOC(=O)/C=C1\CN(Cc2cc(OC)c(OC)c(OC)c2)S(=O)(=O)c2ccccc21	?	?	0	0	10.3µM!	0
Cc1sc2nc3c4ccccc4c(NCc4ccco4)nn3c(=O)c2c1C	0	2.59µM	4.61µM	0	0	0
CCOC(=O)[C@]12CCC=C1N(Cc1cccc3ccccc13)C(=O)[C@H](CC(=O)NCc1ccc(OC)c(OC)c1)C2	6.5µM	-	-	-	?	-
O=C(Cc1ccccc1)Nc1ccc(Cl)cn1	0	0	0[9.22 µM]	0	0	0
COc1ccccc1C(CC(=O)Nc1ccc(C)c(C)c1)c1ccc(OC(C)C)cc1 (configuration not stated)	0	0	?	0	0	0
COCCNC(=O)c1c(NC(=O)c2cc(=O)c3cc(C)cc(C)c3o2)sc2c1CCCC2	0	-	-	-	0	-
O=C1c2ccccc2C2(c3ccccc3)N1CCN2C(=O)C(Cl)(Cl)Cl (configuration not stated)	?	?	?	0	16.4µM	0
COc1cccc(/C=N/NC(=O)c2ccc(N3CCCC3=O)cc2)c1	16µM	13µM	1.8µM	0	?	0
CC(=O)c1ccc(NC(=O)CN(C)S(=O)(=O)c2cc3c(cc2Cl)NC(=O)CO3)cc1	0	-	-	-	0	-
CC1CCc2c(sc(NC(=O)C3c4ccccc4Oc4ccccc43)c2C#N)C1 (configuration not stated)	0	-	-	-	0	-
O=C(Nc1sc2c(c1C(=O)NCC1CCCO1)CCC2)c1cc(=O)c2ccccc2o1 (configuration not stated)	0	-	-	-	0	-
COc1ccc(-c2onc(C)c2-c2ccc(C(=O)OC(C)C)o2)c(O)c1	?	?	0	0	20.6µM	0
CCOC(=O)C1=C(CC)Nc2ccccc2N=C1NC(=O)c1ccc(OC)c(S(=O)(=O)N2CCCCC2C)c1 (configuration not stated)	0	3.66µM	0	0	?	0
Cc1ccccc1C1=NC(C(F)(F)F)(C(F)(F)F)c2c(n(C)c(=O)n(C)c2=O)N1	?	0	0	0	16.4µM	0
CC(=O)c1ccc(N2CCN(C(=S)Nc3cc(C)ccn3)CC2)cc1	?	-	-	-	0	-
CC(Nc1nc(N2CCCCC2)nc2ccccc12)c1ccccc1 (configuration not stated)	11.2µM	?	0	0	?	0
COCCNC(=O)c1ccccc1NC(=O)Cc1ccccc1	0	0	0	0	0	0
COc1ccc(CNC(=O)c2cc3c(=O)n4cccc(C)c4nc3s2)cc1	0	-	-	-	0	-
COc1ccc(/C=C/c2ccnc3ccccc23)cc1	0	-	-	-	0	-
O=C(OCc1ccco1)c1cccnc1	0	13µM	?	0	0	0
Fc1ccc(/C=N/n2c(C3CCCCC3)n[nH]c2=S)cc1	0	?	0	0	0	0
O=C(N/N=C/c1cccc2nccnc12)c1ccccc1O	?	?	15µM	0	0	0
CCc1ccc(NC(=O)c2cnn3c(C)cc(C)nc23)cc1	0	-	-	-	?	-
CCOC(=O)N1CCN(C(=O)COc2ccc3c(c2)C(=O)CC2(CCN(C(C)=O)CC2)O3)CC1	0	0	0	0	0	0
SMILES	KB-3-1 cytotox	MCF10A rereplic	SW480 rereplic	Giardia killer	KB-V1 cytotox	S-ASM inh
CN(C)/C=N/c1ncc(C(=O)c2ccc(-c3ccccc3)cc2)s1	0	9.2µM	0	0	12µM	0
Cc1ccnc(Nc2cccnc2)n1	0	-	-	-	0	-
Cc1cccc(C)c1OCC(=O)N[C@@H](Cc1ccccc1)[C@@H](O)C[C@H](Cc1ccccc1)NC(=O)[C@H](C(C)C)N1CCCNC1=O	0	?	?	-	0	-
COc1ccc2c(C)c(CC(=O)NCc3ccc(C)cc3)c(=O)oc2c1OC	0	-	-	-	?	-
COc1cc(C(C)=O)ccc1OCC(=O)Nc1cc(C)on1	0	0	0	0	?	0
Clc1cccc(Nc2nc(N3CCOCC3)nc(N3CCOCC3)n2)c1	0	0	0	0	0	0
OCCN1CCN(c2nc(-c3ccccc3)c3cc(Br)ccc3n2)CC1	0	18µM	21µM	0	0	0
